About 79,000 compounds went through this panel and 15% of them were active in at least one assay; those are over-represented in the sample as a whole. A number with no mark means an inactive call. Active and inactive are the calls of the source. No stated cut-off is given here; in the data, active means growth inhibition above about 70%; inactive means the rest.

Experimental findings from PubChem BioAssay (NCI) are described below.

The first experiment in a line: NCI Yeast Anticancer Drug Screen. Data for the cln2 rad14 strain (AID 165).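 Further: 0% = growth equal to vehicle treated cultures.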 To be noted: S. cerevisiae cln2 rad14 strain, at 50.0 µM, hits give high values. The essentials:
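Growth of compound-exposed yeast (cln2 rad14 genotype) measured and expressed as inhibition relative to vehicle.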
Consider `Clc1ccc(C(CI)c2ccccc2Cl)cc1` (stereo not given), for which the growth inhibition is 13.8%.
Turning to `O=C1NC(=O)C(c2ccc3c(c2)OCO3)N1` (stereo not given), the growth inhibition was -30.9%.
The same measure, in the same setting: with `Cc1ccc(N=C2SC(c3ccc(C)cc3)(c3ccc(C)cc3)c3ccccc32)cc1` the figure was -4.75%; with `NC(=S)NNC(=O)/C(=C/c1ccc(/C=C(\NC(=O)c2ccccc2)C(=O)NNC(N)=S)cc1)NC(=O)c1ccccc1`, 39.8%; with `CC1=CC(=O)[C@@H](O)[C@]2(C)[C@H]3[C@@]4(O)OC[C@]35[C@H]([C@@H](CO)[C@H]4O)[C@@H](OC3OC(CO)C(O)C(O)C3O)C(=O)O[C@@H]5C[C@@H]12` (stereo not given in full), 2.65%.
Regarding `O=C1CCCCC1COCC1CCCCC1=O` (stereo not given), the growth inhibition is -17.6%.
Take `CC(=O)c1nc2ccccc2n1CC(=O)c1ccc(Cl)cc1`: the growth inhibition was 12.6%.
Take `Cc1cc(C)c(NC(=O)Nc2ccccc2F)cc1C`: the growth inhibition is 24.7%.
On the same count and under the same terms, with `CCCCC(CC)C(=S)N1CCOCC1` (stereo not given) the figure was 7.25%; with `Nc1ccc2[nH]cc(CCC(=O)O)c2c1`, -11.6%.
Same read-out and setting: the value for `O=C1c2c(nc3ccccc3c2-c2ccccc2)CN1Nc1ccccc1` was 5.65%; that for `NC(=O)c1cc(Br)ccc1O` was 8.9%; that for `C1CC(CCN2CCOCC2)CCN1` was 9.8%.
In the case of `COc1ccc(C(=O)C(C)C(O)C(=O)O)c(O)c1C` (stereo not given), the growth inhibition is 2%.
On to `N#CC(=O)Nc1ccc(Cl)c(Cl)c1`, for which the growth inhibition was -76.6%.
Still for that read-out and setting: the value for `Cc1ccccc1C(=O)NNC(=O)c1cccc2ccccc12` was 3.65%; that for `CC(C)(C)C1CCC2c3c([nH]c4ccccc34)C3C(=O)N(c4ccc(Cl)cc4)C(=O)C3C2C1` (stereo not given) was -44.4%; that for `O=C1C(=C(c2ccc([N+](=O)[O-])cc2)N2CCOCC2)C(=O)c2ccccc21` was -30.9%.
On to `Clc1c(-c2ccccc2)oc2nc3ccccc3nc12`, for which the growth inhibition was 21.6%.
Same read-out and setting: the value for `CC(NC(=O)C(CC(=O)OCc1ccccc1)NC(=O)OCc1ccccc1)c1ccccc1` (stereo not given) was -21.6%; that for `CCC(C)(O)C(C)(O)CC` (stereo not given) was 17.6%.
Same read-out and setting: with `Cc1nc2ccccc2c(=O)n1NC(=O)c1ccccc1O` the figure was 11.5%; with `COC1(C)CCC2(O)C(=O)OC3C(O)COC32O1` (stereo not given), -1.3%.
Take `CCOC(=O)c1ccc(NC(=S)NC(=O)c2cccc([N+](=O)[O-])c2)cc1`: the growth inhibition was -12.8%.
`C=CCOc1ccc(S(=O)(=O)c2ccc(OCC=C)cc2)cc1`: the growth inhibition was -27.7%.
Same read-out and setting: with `COc1cccc2c(Cl)c3ccc(Cl)cc3nc12` the figure was -39.1%.
Same read-out and setting: with `CCN(CC)Cc1ccccc1CO` the figure was 9.75%; with `NC(=O)NNC(=O)NC12CC3CC(CC(C3)C1)C2`, -45.8%.
On the same count and under the same terms, the value for `CCCCCCC(=O)OCC` was 0.9%; that for `CCCCCCCCCCCCCCCCN` (tested in a mixture with another compound) was -24.1%; that for `Cc1c2c(cc3c1[nH]c1ccccc13)C(=O)c1ccccc1C2=O` was 75.3% (active).
`O=C1c2cc3c(cc2C(=O)c2[nH]c(=O)ccc21)CCCC3`: the growth inhibition is 0.85%.
For `COc1cc2c3c(c1)[nH]c(=S)n3C(=O)CS2`, the growth inhibition is -16.7%.
For `Cc1cc([N+](=O)[O-])cnc1Cl`, the growth inhibition was -15.9%.
As for `Clc1ccccc1/C=C(/c1ccccc1)c1ccccn1`, the growth inhibition is -8.85%.
Still for that read-out and setting: with `Nc1cnc(Nc2cccc3ccccc23)o1` the figure was 0.35%; with `S=c1[nH]c2ccccc2n2cccc12`, 12.8%.
Take `c1ccc(CCc2nccc3ccccc23)cc1`: the growth inhibition is -0.9%.
Same read-out and setting: with `N#C/C(=C\Nc1ccccn1)C(=O)c1ccco1` the figure was -0.5%; with `CC/C(CC(=O)CCC(=O)Nc1ccccc1[N+](=O)[O-])=N/NC(=O)C[n+]1ccccc1`, 16.4%.

A further experiment is described as follows: NCI Yeast Anticancer Drug Screen. Data for the bub3 strain (AID 167). To be noted: S. cerevisiae bub3 mutant strain, at 50.0 µM, hits give high values. The essentials:
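Whole-cell yeast assay. The mutant strain was incubated with compounds, and growth inhibition was determined by comparison with vehicle-treated cells.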
`Clc1ccc(C(CI)c2ccccc2Cl)cc1` (stereo not given): the growth inhibition was 27.9%.
Same read-out and setting: with `O=C1NC(=O)C(c2ccc3c(c2)OCO3)N1` (stereo not given) the figure was -23.3%; with `Cc1ccc(N=C2SC(c3ccc(C)cc3)(c3ccc(C)cc3)c3ccccc32)cc1`, -7.15%; with `NC(=S)NNC(=O)/C(=C/c1ccc(/C=C(\NC(=O)c2ccccc2)C(=O)NNC(N)=S)cc1)NC(=O)c1ccccc1`, 39.2%.
On the same count and under the same terms, with `CC1=CC(=O)[C@@H](O)[C@]2(C)[C@H]3[C@@]4(O)OC[C@]35[C@H]([C@@H](CO)[C@H]4O)[C@@H](OC3OC(CO)C(O)C(O)C3O)C(=O)O[C@@H]5C[C@@H]12` (stereo not given in full) the figure was -25.1%; with `O=C1CCCCC1COCC1CCCCC1=O` (stereo not given), 5.25%; with `CC(=O)c1nc2ccccc2n1CC(=O)c1ccc(Cl)cc1`, 43.7%.
For the compound `Cc1cc(C)c(NC(=O)Nc2ccccc2F)cc1C`, the growth inhibition was 33.1%.
Consider `CCCCC(CC)C(=S)N1CCOCC1` (stereo not given), for which the growth inhibition is -4.65%.
In the case of `Nc1ccc2[nH]cc(CCC(=O)O)c2c1`, the growth inhibition was -60.6%.
Regarding `O=C1c2c(nc3ccccc3c2-c2ccccc2)CN1Nc1ccccc1`, the growth inhibition is -37.7%.
`NC(=O)c1cc(Br)ccc1O`: the growth inhibition is -19.4%.
Turning to `C1CC(CCN2CCOCC2)CCN1`, the growth inhibition is -2.7%.
Still for that read-out and setting: with `COc1ccc(C(=O)C(C)C(O)C(=O)O)c(O)c1C` (stereo not given) the figure was -16.5%; with `N#CC(=O)Nc1ccc(Cl)c(Cl)c1`, -2.15%.
Consider `Cc1ccccc1C(=O)NNC(=O)c1cccc2ccccc12`, for which the growth inhibition is 0.45%.
On the same count and under the same terms, the value for `CC(C)(C)C1CCC2c3c([nH]c4ccccc34)C3C(=O)N(c4ccc(Cl)cc4)C(=O)C3C2C1` (stereo not given) was -25.4%; that for `O=C1C(=C(c2ccc([N+](=O)[O-])cc2)N2CCOCC2)C(=O)c2ccccc21` was 1.75%.
In the case of `Clc1c(-c2ccccc2)oc2nc3ccccc3nc12`, the growth inhibition is -1.55%.
The same measure, in the same setting: the value for `CC(NC(=O)C(CC(=O)OCc1ccccc1)NC(=O)OCc1ccccc1)c1ccccc1` (stereo not given) was -17.4%; that for `CCC(C)(O)C(C)(O)CC` (stereo not given) was -13.8%; that for `Cc1nc2ccccc2c(=O)n1NC(=O)c1ccccc1O` was -4.1%.
Still for that read-out and setting: with `COC1(C)CCC2(O)C(=O)OC3C(O)COC32O1` (stereo not given) the figure was -1.85%.
Still for that read-out and setting: with `CCOC(=O)c1ccc(NC(=S)NC(=O)c2cccc([N+](=O)[O-])c2)cc1` the figure was 15.1%; with `C=CCOc1ccc(S(=O)(=O)c2ccc(OCC=C)cc2)cc1`, 8.2%.
`COc1cccc2c(Cl)c3ccc(Cl)cc3nc12`: the growth inhibition was -18.9%.
`CCN(CC)Cc1ccccc1CO`: the growth inhibition was 9.6%.
In the case of `NC(=O)NNC(=O)NC12CC3CC(CC(C3)C1)C2`, the growth inhibition was 0.65%.
Consider `CCCCCCC(=O)OCC`, for which the growth inhibition was 12.9%.
For the compound `CCCCCCCCCCCCCCCCN` (tested in a mixture with another compound), the growth inhibition is 26.5%.
Regarding `Cc1c2c(cc3c1[nH]c1ccccc13)C(=O)c1ccccc1C2=O`, the growth inhibition is 68.1%.
On the same count and under the same terms, the value for `O=C1c2cc3c(cc2C(=O)c2[nH]c(=O)ccc21)CCCC3` was 33.4%.
For the compound `COc1cc2c3c(c1)[nH]c(=S)n3C(=O)CS2`, the growth inhibition is -18.7%.
Same read-out and setting: with `Cc1cc([N+](=O)[O-])cnc1Cl` the figure was 12%; with `Clc1ccccc1/C=C(/c1ccccc1)c1ccccn1`, 29.9%; with `Nc1cnc(Nc2cccc3ccccc23)o1`, 8.85%.
On to `S=c1[nH]c2ccccc2n2cccc12`, for which the growth inhibition was -12.3%.
On the same count and under the same terms, with `c1ccc(CCc2nccc3ccccc23)cc1` the figure was 13.9%; with `N#C/C(=C\Nc1ccccn1)C(=O)c1ccco1`, -55.9%.
Take `CC/C(CC(=O)CCC(=O)Nc1ccccc1[N+](=O)[O-])=N/NC(=O)C[n+]1ccccc1`: the growth inhibition was -1.35%.
